Compound activity (PubChem)
Rows were chosen to be rich in hits. Some 3.3% of all compounds tested hit in one or more screens of this group.
Rpn11 inh: Rpn11 (PSMD14) deubiquitinase inhibitors, primary screen, biochemical, fluorescence polarization, uHTS. human 26S proteasome, Ub4-pepOG fluorescence polarization; 20S core pre-blocked with epoxomicin. inhibition, % at 20 µM. actives 0.59% (n = 360,000);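 active = inhibition at 20 µM, scaled to each plate's controls, above about 33%, limit read from the data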
HNF4A DNA FP: change in binding of human HNF4A to DNA, primary screen, biochemical, fluorescence polarization, FITC-DNA; activity change, % at 10 µM; actives 0.3% (n = 360,000); AID 1224865, 2016; 1 h; in the data active = activity change above about 30%, passing the limit was not always enough
NRP1-CendR mod: modulators of CendR peptide binding to NRP-1, primary screen, biochemical, fluorescence polarization, uHTS; Neuropilin-1 (Homo sapiens), O14786; FAM-RPARPAR peptide binding to NRP-1; inhibition, % at 25 µM; actives 0.85% (n = 360,000); AID 602438, 2012;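 active = inhibition or corrected inhibition above about 18%, plus a signal ratio from 0.5 to 1.5, limit read from the data, passing the limit was not always enough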
Target sequence (O14786 whole entry, looked up): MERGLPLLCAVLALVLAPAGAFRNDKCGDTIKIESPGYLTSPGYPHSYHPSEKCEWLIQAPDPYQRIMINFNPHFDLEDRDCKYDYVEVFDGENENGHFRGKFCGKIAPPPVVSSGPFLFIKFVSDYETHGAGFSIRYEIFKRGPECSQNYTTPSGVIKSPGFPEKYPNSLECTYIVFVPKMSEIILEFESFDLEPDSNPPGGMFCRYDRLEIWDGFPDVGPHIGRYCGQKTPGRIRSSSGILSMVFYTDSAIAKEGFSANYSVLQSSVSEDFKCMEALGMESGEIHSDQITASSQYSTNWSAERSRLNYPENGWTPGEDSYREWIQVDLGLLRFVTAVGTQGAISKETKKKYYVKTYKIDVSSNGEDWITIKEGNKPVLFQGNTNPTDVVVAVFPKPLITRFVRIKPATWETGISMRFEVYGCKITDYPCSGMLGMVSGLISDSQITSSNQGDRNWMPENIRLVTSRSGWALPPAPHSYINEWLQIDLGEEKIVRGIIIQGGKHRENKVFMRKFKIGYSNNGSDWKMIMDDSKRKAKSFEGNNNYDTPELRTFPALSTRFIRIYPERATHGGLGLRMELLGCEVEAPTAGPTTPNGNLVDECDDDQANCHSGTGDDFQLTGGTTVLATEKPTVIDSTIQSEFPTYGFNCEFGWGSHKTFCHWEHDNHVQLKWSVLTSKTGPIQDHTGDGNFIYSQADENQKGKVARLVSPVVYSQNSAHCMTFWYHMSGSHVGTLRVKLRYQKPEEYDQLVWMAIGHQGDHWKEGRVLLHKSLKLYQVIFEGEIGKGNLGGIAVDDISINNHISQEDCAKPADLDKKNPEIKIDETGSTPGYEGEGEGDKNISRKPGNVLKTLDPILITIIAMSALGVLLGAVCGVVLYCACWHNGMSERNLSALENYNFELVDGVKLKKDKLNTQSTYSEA
CTSL1 counter: Fasciola hepatica cathepsin L1 inhibitors, primary screen, counter-screen for PFM18AAP inhibitor project, biochemical, QFRET, fluorogenic peptide substrate; recombinant F. hepatica cathepsin L1, Z-Leu-Arg-MCA fluorescence; inhibition, % at 5.96 µM; actives 0.49% (n = 300,000); AID 1906, 2009;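 active = inhibition above the mean of all tested compounds plus 3 SD, set per screening campaign, cut at about 17% in these data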;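 also: 0% = plate median of test compound wells and 100% = 1 µM Z-Phe-Ala-diazomethylketone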
TPT1 inhibitor: Candida albicans TPT1 enzyme inhibitors, primary screen, biochemical, fluorescence polarization | inhibition, % at 5 µM | recombinant caTPT1, FP RNA substrate dephosphorylation | actives 0.81% (n = 300,000) | tRNA 2'-phosphotransferase TPT1 (Candida albicans SC5314);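 active = inhibition above the mean of all tested compounds plus 3 SD, set per screening campaign, cut at about 24% in these data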;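 also: plate controls were DMSO alone for no effect and ferristatin control at 100 nM for full effect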
PHOSPHO1 inh: PubChem AID 1565; Phosphoethanolamine/phosphocholine phosphatase (Homo sapiens), Q8TCT1; recombinant PHOSPHO1, absorbance phosphatase assay; inhibition, % at 13.3 µM; actives 1.1% (n = 290,000); in the data active = inhibition above about 60%
HNF4A confirm: change in HNF4A binding to DNA, retest, confirmation, biochemical, fluorescence polarization, FITC-DNA. AID 1224897, 2016. actives 99% (n = 210). 1 h. shares compounds with HNF4A DNA FP. activity change, % at 12.5 µM; call rule not given here
An asterisk follows results filed as active.

What do the screens show for `CC(NC(=O)C(=O)N1CCOCC1)C(c1cccs1)N1CCN(c2ccccc2)CC1` (centres undefined)?
Rpn11 inh: -17; HNF4A DNA FP: 1; NRP1-CendR mod: 0; CTSL1 counter: -3; TPT1 inhibitor: -1; PHOSPHO1 inh: 26

How did Cc1cccc(-c2c3c(=O)n(C)c(=O)n(C)c3c3nnc4ccccc4n23)c1 do in these assays?
HNF4A DNA FP: 50*; NRP1-CendR mod: -14; HNF4A confirm: 32*

How did N#Cc1ccsc1NC(=O)c1ccc2ncsc2c1 do in these assays?
HNF4A DNA FP: 69*; NRP1-CendR mod: -143; HNF4A confirm: 77*

How did Cn1c(=O)c(=O)n(C)c2cc(S(=O)(=O)N3CCc4ccccc43)ccc21 do in these assays?
Rpn11 inh: 27; HNF4A DNA FP: 43*; NRP1-CendR mod: -116; CTSL1 counter: 1; TPT1 inhibitor: -1; PHOSPHO1 inh: 15; HNF4A confirm: 47*

How did Cc1ccc(N=C2C(=O)Nc3ccccc32)c(C)c1 do in these assays?
Rpn11 inh: -3; HNF4A DNA FP: -2; NRP1-CendR mod: 0; CTSL1 counter: -2; TPT1 inhibitor: -1; PHOSPHO1 inh: 37

How did CC(=O)Oc1ccc(C(=O)Cc2ccc3ccccc3n2)c(O)c1C do in these assays?
HNF4A DNA FP: 38*; NRP1-CendR mod: -90; CTSL1 counter: -2; TPT1 inhibitor: 15; PHOSPHO1 inh: 15; HNF4A confirm: 50*

How did CC(=O)c1ccc(NC(=O)c2ccc(NC(=O)c3ccco3)cc2)cc1 do in these assays?
Rpn11 inh: active; HNF4A DNA FP: 86*; NRP1-CendR mod: -12; CTSL1 counter: -2; TPT1 inhibitor: 1; PHOSPHO1 inh: 10; HNF4A confirm: 111*

How did COc1ccc2cc(C(c3nnnn3CCc3ccccc3)N3CCC(O)CC3)c(=O)[nH]c2c1 (centres undefined) do in these assays?
HNF4A DNA FP: 55*; NRP1-CendR mod: -108; CTSL1 counter: 0; TPT1 inhibitor: 11; PHOSPHO1 inh: 32; HNF4A confirm: 51*

How did N#C/C(=C\C1=C(N2CCOCC2)C(=C/c2cccc([N+](=O)[O-])c2)/CC1)C(=O)Nc1ccccc1F do in these assays?
HNF4A DNA FP: 54*; NRP1-CendR mod: -81; CTSL1 counter: 0; TPT1 inhibitor: 14; PHOSPHO1 inh: -14; HNF4A confirm: 56*

Results for O=C(N/N=C/c1ccoc1)c1ccccc1O ?
Rpn11 inh: -5; HNF4A DNA FP: -15; NRP1-CendR mod: 0; CTSL1 counter: 4; TPT1 inhibitor: 1; PHOSPHO1 inh: 28

What do the screens show for `CCOC(=O)C1CCN(C(=O)CN(c2ccc3c(c2)OCCO3)S(C)(=O)=O)CC1`?
Rpn11 inh: -4; HNF4A DNA FP: 2; NRP1-CendR mod: -2; CTSL1 counter: 2; TPT1 inhibitor: 1; PHOSPHO1 inh: -1

Results for Cc1c(-c2ccc(/C=N/NC(=O)C(=O)Nc3ccccc3F)o2)cccc1[N+](=O)[O-] ?
HNF4A DNA FP: 79*; NRP1-CendR mod: -98; CTSL1 counter: -5; TPT1 inhibitor: -1; PHOSPHO1 inh: 8; HNF4A confirm: 35*

How did C#CCOCCOCCOCCNc1nc(N2CCN(C(=O)C([C@@H](C)O)n3cc([C@@H](N)CCCCN)nn3)CC2)nc(N2CCN(C(=O)[C@H](CCCCN)n3cc([C@@H](N)[C@H](C)CC)nn3)CC2)n1 (some centres undefined) do in these assays?
Rpn11 inh: 13; HNF4A DNA FP: 76*; NRP1-CendR mod: 3; HNF4A confirm: 94*

How did CC(C)c1ccc(C2CC(=O)N3CN(C)CSC3=C2C#N)cc1 (centres undefined) do in these assays?
Rpn11 inh: 7; HNF4A DNA FP: 1; NRP1-CendR mod: -18; CTSL1 counter: -1; TPT1 inhibitor: -3; PHOSPHO1 inh: 12

What do the screens show for `COc1cc(/C=C2\C(=N)N3N=CSC3=NC2=O)cc(Br)c1OC(=O)c1ccco1`?
Rpn11 inh: 31; HNF4A DNA FP: 39*; NRP1-CendR mod: -150; CTSL1 counter: 0; TPT1 inhibitor: 5; PHOSPHO1 inh: 20; HNF4A confirm: 79*
